Sampled rows, rich in hits. Any-hit rate of the full collection: about 0.33%.
IL2 activator = qHTS of IL-2 Activators; IL-2 activation reporter assay, cell-based qHTS; stimulated with anti-CD3/CD4/CD28 beads; in transgenic mouse T cells; activation, % (series mostly up to about 46 µM); 360,000 tested, 0.065% active; AID 652025, 2013; in the data active means activation above about 50%; inconclusive means mostly about 30% to 49%
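Using fluorescent plate cytometry, EGFP and DsRed are detected in transgenic mouse T cells stimulated 18 h at 37 degrees C with antibody-coated beads after 60 min compound pretreatment.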
PKM2 act = qHTS Assay for Activators of Human Muscle isoform 2 Pyruvate Kinase | 260,000 tested, 0.34% active | Pyruvate kinase PKM (Homo sapiens), P14618 | Potency, µM (titrated, usually from 57.5 µM), usual class: activators | purified PKM2, Kinase-Glo ATP luminescence, activation; response scale: 0% is enzyme alone, no compound; further: nearly all actives have a fitted effect of over 55% in size
Target sequence (P14618 whole entry, looked up, canonical isoform): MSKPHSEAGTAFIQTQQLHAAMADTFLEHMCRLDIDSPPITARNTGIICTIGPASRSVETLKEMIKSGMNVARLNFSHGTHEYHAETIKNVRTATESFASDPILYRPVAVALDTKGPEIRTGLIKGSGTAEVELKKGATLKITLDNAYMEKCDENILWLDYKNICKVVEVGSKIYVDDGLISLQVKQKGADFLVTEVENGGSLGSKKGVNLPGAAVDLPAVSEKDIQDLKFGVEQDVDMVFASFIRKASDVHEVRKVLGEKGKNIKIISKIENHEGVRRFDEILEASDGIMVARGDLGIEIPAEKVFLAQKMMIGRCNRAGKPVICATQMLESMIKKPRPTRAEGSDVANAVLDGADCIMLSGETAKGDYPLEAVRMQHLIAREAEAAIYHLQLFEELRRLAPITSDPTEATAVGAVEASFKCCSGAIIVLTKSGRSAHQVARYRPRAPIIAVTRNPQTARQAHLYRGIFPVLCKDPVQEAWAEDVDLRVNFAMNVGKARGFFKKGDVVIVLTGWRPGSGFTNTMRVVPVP
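Purified hPK-M2 (>95% pure) converted ADP (0.1 mM final) to ATP with 0.5 mM PEP in 50 mM imidazole pH7.2, KCl, MgCl2, Tween 20, BSA; 1 h at room temperature. ATP detected by Kinase-Glo luminescence.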
S-ASM inh = Inhibitors of Secretory Acid Sphingomyelinase (S-ASM): qHTS; Sphingomyelin phosphodiesterase (Homo sapiens), P17405; placental ASM, HMU-PC fluorogenic substrate, 60 min; Potency, µM (highest dose often 57.5 µM), hits mostly inhibitors; 340,000 tested, 0.006% active; AID 504937, 2011
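Steps: dispense placental human ASM, pin compound, wait 10 min at room temperature, add HMU-PC0 substrate at 9 uM final, incubate 60 min at 37 °C, add stop solution raising pH to 10, read fluorescence.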
Large screens that a line does not name were inactive. Unless noted, the call rests on the fitted dose curve; in most records, active means well fitted curve in the direction sought with a large enough effect; inconclusive means small, poorly fitted or top-dose-only effect, or another doubt; inactive means no such curve, though single readings can be large; an effect the other way counts as inactive or inconclusive.

CCOc1ccc2c(c1)S/C(=C\c1cccs1)C(=O)N2	IL2 activator 60.2
c1ccc(Cn2ncc3c(NCc4ccco4)ncnc32)cc1	PKM2 act 14.1µM
Cn1c(=O)c2c(nc(N3CCOCC3)n2CC(=O)c2ccccc2)n(C)c1=O	none (no result: IL2 activator, S-ASM inh)
COc1ccc(C2c3c(ncn(CCCO)c3=N)Oc3ccc4ccccc4c32)cc1OC (centres undefined)	none
Cc1ccc(Cn2ncn3c(cc4ccccc43)c2=O)cc1	none
CC(C)(C)OC(=O)C1=CC[C@@H](c2ccc(Cl)c(Cl)c2)N(S(=O)(=O)c2ccc(F)cc2)[C@H]1c1cccc(F)c1	none (no result: PKM2 act, S-ASM inh)
CCN1C(=O)CS/C1=N\S(=O)(=O)c1ccc(Cl)cc1	none
Cc1[nH]nc(SCC(=O)Nc2cccc(O)c2)c1[N+](=O)[O-]	PKM2 act 10µM
Cc1c(C(=O)NCc2ccc(Cl)c(Cl)c2)sc(=O)n1Cc1ccc(S(C)(=O)=O)cc1	none (no result: PKM2 act, S-ASM inh)
Nc1ccc(C(=O)Oc2ccc([N+](=O)[O-])cc2)c(O)c1	none (no result: IL2 activator, S-ASM inh)
COc1cccc(CC(=O)Nc2ccc(S(=O)(=O)Nc3nccs3)cc2)c1	none (no result: PKM2 act)
O=C(O)c1c(-c2ccccc2)nnc2ccccc12	none (no result: PKM2 act)
COc1ccc(C(=O)/C=C/C(=O)N(CC(=O)NCCC(C)C)Cc2cccs2)c(O)c1	PKM2 act 22.4µM
Cn1cnc2c(cnn2-c2ccccc2)c1=O	none (no result: PKM2 act)
O=C(O)CSCC(=O)N1CCN(S(=O)(=O)c2ccccc2)CC1	none
Cc1cc2c(s1)c1cnn(CC(=O)NCCc3ccccc3)c(=O)c1n2C	none
Cc1ccc(-c2ccc(CN3C(CC(C)C)C(=O)N(Cc4cn(CCC5OCCO5)nn4)CCS3(=O)=O)cc2)cc1 (centres undefined)	none (no result: PKM2 act, S-ASM inh)
CCOC(=O)c1c(-c2ccc(C)o2)csc1NC(=O)CN1CCC(C(N)=O)CC1	PKM2 act 20µM
O=C(Nc1ccccc1)c1ccccc1NC(=O)C1CCCCC1	none
C#CCNC(=O)C1=C[C@@H](c2csc3ccccc23)[C@H](CCCO)[C@@H](OCC)O1	none
COC(=O)CCN(C1CCCCC1)S(=O)(=O)c1ccc(S(=O)(=O)N2CCCCC2)cc1	PKM2 act 28.2µM
Cn1c(Cn2cnc(Cl)c2Cl)nc2ccccc21	PKM2 act 25µM
COc1ccc2c(c1)c1ncn(Cc3ccco3)c(=O)c1n2C	PKM2 act 1.3µM
Cc1ccc(CNC(=O)CCc2nc(-c3cccs3)no2)cc1	none
CC(C)=CCCC(C)CN1CCC(N2CCC(C(=O)N3CCCC3)CC2)CC1 (centres undefined)	none
Cc1ccc(Cl)c2c(N=Nc3ccccc3)c(O)[nH]c12	IL2 activator 170
COc1cc(CN2CCNC(=O)C2CC(=O)N2CCCO2)cc(OC)c1 (centres undefined)	PKM2 act 14.1µM
CN(C)C(=O)COc1ccc(Br)cc1	none
O=C(O)c1oc2ccccc2c1CSCc1ccccc1	none
CC(=O)c1cccc(S(=O)(=O)NC2CC2)c1	none
CCCn1[nH]cc(SC)c(=O)c1=O	IL2 activator 51
CC1=NN(c2ccccc2)C(=O)C1/C=C1/NC(=S)NC1=O (centres undefined)	none
NS(=O)(=O)c1ccc(CCNC(=O)CNC(=O)c2ccccc2Br)cc1	none (no result: PKM2 act)
O=C(O)CCCCCNS(=O)(=O)c1ccc2c(c1)OCCO2	none
CC(C)c1nc(SCC(=O)Nc2ccc([N+](=O)[O-])cc2Br)n[nH]1	PKM2 act inconclusive
COc1cc(CN2CCNC(=O)C2CC(=O)N2CCCCO2)cc(OC)c1 (centres undefined)	none
N#Cc1ccc(OCC(O)CN2CCN(CC(O)COc3ccc(C#N)cc3)CC2)cc1 (centres undefined)	none (no result: PKM2 act)
CCOC(=O)c1ccoc1CSCC(=O)N1CCN(S(=O)(=O)c2ccc(C)cc2)CC1	PKM2 act 25.1µM
N#C/C(=C\c1cccc(Cl)c1)C(=O)c1ccccc1	PKM2 act 20µM
Cc1ccc(S(=O)(=O)c2nc(NC3CCS(=O)(=O)C3)sc2Cl)cc1 (centres undefined)	none
CC(=O)N(c1nnc(-c2ccc(C)cc2)s1)C1CCCC1	none
C#CCN1C(=O)S/C(=C\c2ccc(N3CCOCC3)cc2C)C1=O	IL2 activator 203
N#Cc1c(SCc2ccc(Cl)cc2)sc(C(=O)c2ccccc2)c1N	none
CCOc1ncccc1C(=O)NCCN1C(=O)S/C(=C/c2cccs2)C1=O	PKM2 act 15.8µM
COCCCn1c(SCC(=O)Nc2sc3c(c2C#N)CCCC3)nnc1-c1ccncc1	none
NS(=O)(=O)c1cccc(NC(=O)CSc2ccccn2)c1	none
O=c1c2ccccc2[nH]c(=S)n1Cc1cccnc1	PKM2 act 25.1µM
O=C(CSc1ncn[nH]1)Nc1ccc([N+](=O)[O-])cc1Br	PKM2 act 7.08µM
CC(=O)Nc1ccc(NC(=O)C2C3C=CC(C3)C2C(=O)O)cc1 (centres undefined)	none
CCn1cc(S(=O)(=O)c2ccc(C)cc2)[nH]c1=O	none
Cc1cccc(NC(=O)c2ccccc2NC(=O)C2CCCCC2)c1C	PKM2 act 28µM
CCN1C(=O)c2cccc3c(S(=O)(=O)Nc4ncccc4C)ccc1c23	PKM2 act 11µM
Cc1ccc(NC(=O)c2sc3nc4c(c(-c5ccco5)c3c2N)CCC4)cc1	none
CCN1C(=O)c2cccc3c(S(=O)(=O)N(C)C)ccc1c23	none (no result: PKM2 act, S-ASM inh)
N#Cc1c(N)n(CCNC(=O)c2ccccc2)c2nc3ccccc3nc12	PKM2 act 17.8µM
Cc1cccc(Cn2c(SCC(=O)Nc3ccccc3)nc3c2c(=O)[nH]c(=O)n3C)c1	PKM2 act 1.41µM
CCOC(=O)c1[nH]c2ccc(OC)cc2c1NC(=O)/C=C/c1ccc2c(c1)OCO2	none
COc1ccccc1NC(=O)CSc1nn2c(=O)c(C)nnc2s1	none
O=C(NCC1CCCN(Cc2ccccc2F)C1)c1cccc(C(F)(F)F)c1 (centres undefined)	none
Clc1ccccc1CONc1ncnc2nonc12	PKM2 act 15.8µM
Nc1cc(Cc2ccccc2)ccc1O	none (no result: PKM2 act)
Cc1csc(SCC(=O)N2CCN(S(=O)(=O)c3ccccc3)CC2)n1	PKM2 act 31.6µM
Cc1ccc(S(=O)(=O)c2cc3ccc(O)cc3oc2=O)cc1C	none (no result: PKM2 act)
CCN1C(=O)c2cccc3c(S(=O)(=O)Nc4nc(C)cs4)ccc1c23	PKM2 act 4µM
O=c1[nH]c(=O)c2nc(-c3ccc(Cl)cc3)cnc2[nH]1	none
Cc1csc(NC(=O)c2ccc(C)c([N+](=O)[O-])c2)n1	none

Screens (PubChem)
